Inconclusive results are not listed. Where a structure was tested more than once in an assay, its records may differ in their call. Active and inactive are the calls of the source. The call rests on the fitted dose curve; in most records, active means well fitted curve in the direction sought with a large enough effect; inconclusive means small, poorly fitted or top-dose-only effect, or another doubt; inactive means no such curve, though single readings can be large; an effect the other way counts as inactive or inconclusive. *1 amine or outer side, *2 acyl side, *3 side chain or, on linkers, in order; H or OH if unused. Where a SMILES comes first, the peptide text is derived from it. Bridges are numbered along the chain shown (N, C = ends). [ ]: non-standard residue; d: D form. The star is where a group is joined. ξ: configuration not given here. ΔAla(3-NHCONH2) = NC(=O)NC=C(N)C(=O)O; X2 = NC1=NCCC(C(N[*:1])C(=O)[*:2])N1; ξβ3hOrn = NCCCC(N)CC(=O)*; Dap = NC[CH](N)C(=O)O
Legend:
[1] = target: Cytochrome P450 3A7 (Homo sapiens) (UniProt P24462); experiment: Cytochrome P450 family 3 subfamily A member 7 (CYP3A7) small molecule antagonists: luciferase biochemical qHTS assay (AID 1963596); further: on the % scale 0 is the no-effect control and ±100 the full control effect; nearly all actives have a fitted effect of over 40% in size
Chain of Cytochrome P450 3A7 (Homo sapiens) (P24462 whole entry, looked up): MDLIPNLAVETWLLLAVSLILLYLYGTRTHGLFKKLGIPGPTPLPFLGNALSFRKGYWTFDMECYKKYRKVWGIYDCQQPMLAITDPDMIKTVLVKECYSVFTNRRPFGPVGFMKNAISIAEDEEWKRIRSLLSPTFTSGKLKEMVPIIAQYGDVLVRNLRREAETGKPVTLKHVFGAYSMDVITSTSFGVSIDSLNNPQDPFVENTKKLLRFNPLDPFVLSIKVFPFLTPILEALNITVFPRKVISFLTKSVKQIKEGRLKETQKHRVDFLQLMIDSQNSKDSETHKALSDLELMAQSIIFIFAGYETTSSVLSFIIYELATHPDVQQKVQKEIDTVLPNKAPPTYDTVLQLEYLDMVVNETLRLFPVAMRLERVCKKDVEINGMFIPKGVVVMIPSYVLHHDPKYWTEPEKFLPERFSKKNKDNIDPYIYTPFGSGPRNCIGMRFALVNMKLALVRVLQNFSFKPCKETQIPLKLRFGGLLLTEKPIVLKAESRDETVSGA
Summary of the method: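 Luminescence read-out (relative luminescence units) after 20 min with detection reagent, which stops the reaction. Enzyme, proluciferin substrate and compound preincubated 10 min, RT; NADPH regeneration system then started 1 h reaction. Ketoconazole as positive control.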

[2] = Viability qHTS for spleen associated tyrosine kinase inhibitor (SYKi) naive MV4-11 cells (AID 1963823); further: nearly all actives have a fitted effect of over 40% in size; further: potency means the concentration at half of the fitted maximal effect
Summary of the method: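 In this viability screen, compounds acted on SYK inhibitor naive MV4-11 cells for three days (72 hr, 37 C). Remaining viable cells were measured by CellTiter-Glo luminescence following a 10 min room-temperature development.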

[3] = Viability qHTS for spleen associated tyrosine kinase inhibitor (SYKi) drug resistant MV4-11 cells (AID 1963824); further: nearly all actives have a fitted effect of over 35% in size; further: potency means the concentration at half of the fitted maximal effect
Summary of the method: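 CellTiter-Glo luminescence, read 10 min after reagent addition, reports viability after a 72 hr compound exposure. Cells are an MV4-11 line made resistant to SYK inhibition, seeded at 500 per well onto compound-containing plates.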

[4] = Cellular viability qHTS for adrenocortical cancer (ACC) cell line SW-13 (AID 1963989); conditions: SW-13 ACC cells viability, CellTiter-Glo, 48 h; activity (max response): stronger effect = lower value;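 further: cells grown in serum-free medium with ITS supplement; on the % scale 0 is the no-effect control and ±100 the full control effect; nearly all actives have a fitted effect of over 65% in size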
Summary of the method: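 SW-13 cells in ITS-supplemented serum-free DMEM were plated overnight, then exposed for 48 h at 37C to compound titrations (up to 46 uM final). Viability was read by CellTiter-Glo luminescence; four-parameter logistic fits gave IC50 and efficacy.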

[5] = Cellular viability qHTS for adrenocortical cancer (ACC) cell line NCI-H295R (AID 1963990);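 further: 0% = DMSO only wells and -100% = full killing with cytotoxic reference compound; nearly all actives have a fitted effect of over 60% in size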
Summary of the method: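 Luminescent ATP read-out (CellTiter-Glo, 20 min RT) after 48 h drug exposure of NCI-H295R cells; a titration up to 46 uM final. Data normalized to doxorubicin (100% inhibition) and DMSO (0%); 4-parameter fit gives IC50, max response.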

CC(=O)N(CC(O)CN(C(C)=O)c1c(I)c(C(=O)NCC(O)CO)c(I)c(C(=O)NCC(O)CO)c1I)c1c(I)c(C(=O)NCC(O)CO)c(I)c(C(=O)NCC(O)CO)c1I (stereo not given)
inactive: Potency [1] | Potency [2] | Potency [3] | activity (max response) [4] 14.1% | Potency [5]

OC[C@@H](O)[C@@H](O[C@@H]1O[C@H](CO)[C@H](O)[C@H](O)[C@H]1O)[C@H](O)[C@@H](O)CO
inactive: Potency [1] | Potency [2] | Potency [3] | activity (max response) [4] 1.27% | Potency [5]

COCCOCC(OC)OC
inactive: Potency [1] | Potency [2] | Potency [3] | activity (max response) [4] 10.1% | Potency [5]

COc1cc(OC)cc(OC)c1
inactive: Potency [1] | Potency [2] | Potency [3] | activity (max response) [4] 5.62% | Potency [5]

COC(=O)/C=C(/C)N
inactive: Potency [1] | Potency [3] | activity (max response) [4] 13.3% | Potency [5]
active: Potency [2] 16.8 µM

O=C1NS(=O)(=O)c2ccccc21
inactive: Potency [1] | Potency [2] | Potency [3] | activity (max response) [4] 0.607% | Potency [5]

O=C(O)c1ccccc1S
inactive: Potency [1] | Potency [2] | Potency [3] | activity (max response) [4] 5.53% | Potency [5]

O=C(CN1CCNCC1)NC1CCCCC1
inactive: Potency [1] | Potency [2] | Potency [3] | activity (max response) [4] -8.69% | Potency [5]

Oc1ccc(C(O)CNCCCCCCNCC(O)c2ccc(O)c(O)c2)cc1O (stereo not given)
inactive: Potency [1] | Potency [2] | Potency [3] | activity (max response) [4] -8.39% | Potency [5]

CC1(C)S[C@@H]2[C@H](N=CN3CCCCCC3)C(=O)N2[C@H]1C(=O)O
inactive: Potency [1] | Potency [2] | Potency [3] | activity (max response) [4] 3.39% | Potency [5]

CCOC(=O)C(=O)c1csc(NC=O)n1
inactive: Potency [1] | Potency [2] | Potency [3] | activity (max response) [4] 8.44% | Potency [5]

COc1cc(C(=O)NCc2ccc(OCCN(C)C)cc2)cc(OC)c1OC
inactive: Potency [1] | Potency [2] | Potency [3] | activity (max response) [4] -6.7% | Potency [5]

COc1cc(C=O)ccc1O
inactive: Potency [1] | Potency [2] | Potency [3] | activity (max response) [4] 3.08% | Potency [5]

NC(=Nc1ccccc1)Nc1ccccc1
inactive: Potency [1] | activity (max response) [4] -1.07% | Potency [5]
38.6 µM (active) and inactive: Potency [2]
active: Potency [3] 34.4 µM

Cc1nnc(C(C)C)n1C1CC2CCC(C1)N2CC[C@H](NC(=O)C1CCC(F)(F)CC1)c1ccccc1 (stereo not given in full)
inactive: Potency [1] | Potency [2] | Potency [3] | activity (max response) [4] 2.32% | Potency [5]

CC(C)Cn1cnc2c1c(=O)n(C)c(=O)n2C
inactive: Potency [1] | Potency [2] | Potency [3] | activity (max response) [4] -11.6% | Potency [5]

NCCCC(N)CC(=O)NCC1NC(=O)C(CO)NC(=O)C(N)CNC(=O)C(C2CCN=C(N)N2)NC(=O)C(=CNC(N)=O)NC1=O (stereo not drawn) (H-[Dap]S[Dap](ξβ3hOrn)[ΔAla(3-NHCONH2)][X2]; lactam 1-C; configuration not given here)
inactive: activity change, negative = inhibition [1] 0.114% [at 0.91 µM] | viability (% of control) [2] 84.9% [at 0.588 µM] | viability, % of control [3] 101% [at 0.588 µM] | activity (max response) [4] -2.59% | activity change, negative = viability loss [5] 3.92% [at 0.587 µM]

N=C(N)N1CCc2ccccc2C1
inactive: activity change, negative = inhibition [1] 2.18% [at 4.83 µM] | viability (% of control) [2] 81.1% [at 4.97 µM] | viability, % of control [3] 96.6% [at 4.97 µM] | activity (max response) [4] -5.8% | activity change, negative = viability loss [5] -6.61% [at 3.81 µM]

COCCc1ccccn1
active: Potency [2] 0.075 µM
inactive: Potency [1] | Potency [3] | activity (max response) [4] -6% | Potency [5]

NC(=O)C1(N2CCCCC2)CCN(CCCC(=O)c2ccc(F)cc2)CC1
inactive: Potency [1] | Potency [2] | Potency [3] | activity (max response) [4] 1.85% | Potency [5]

Cc1ncc(COP(=O)(O)O)c(C=O)c1O
inactive: Potency [1] | Potency [2] | Potency [3] | activity (max response) [4] 7.84% | Potency [5]

Nc1ccc(C(=O)O)cc1
inactive: Potency [1] | Potency [2] | Potency [3] | activity (max response) [4] 6.83% | Potency [5]

COC(=O)c1cccnc1
inactive: Potency [1] | Potency [2] | Potency [3] | activity (max response) [4] 5.78% | Potency [5]

O=C(COCC(=O)N1CCN(C(c2ccccc2)c2ccccc2)CC1)Nc1ccc(Cl)cc1C(=O)O
inactive: Potency [1] | Potency [2] | Potency [3] | activity (max response) [4] -10.1% | Potency [5]

C[N+](C)(C)CC(O)CC(=O)[O-] (stereo not given)
inactive: Potency [1] | Potency [2] | Potency [3] | activity (max response) [4] -6.62% | Potency [5]

CCN1CCCC1=O
inactive: Potency [1] | Potency [2] | Potency [3] | activity (max response) [4] 9.62% | Potency [5]

O=C(O)c1ccccc1O
inactive: Potency [1] | Potency [2] | Potency [3] | activity (max response) [4] 13.2% | Potency [5]

CCCC(=O)Nc1ccc(OCC(O)CNC(C)C)c(C(C)=O)c1 (stereo not given)
inactive: Potency [1] | Potency [2] | Potency [3] | activity (max response) [4] 0.0374% | Potency [5]

COC(=O)c1ccc(O)cc1
inactive: Potency [1] | Potency [2] | Potency [3] | activity (max response) [4] 11.5% | Potency [5]

CC1(C)O[C@@H]2[C@@H](CO[C@@]3(COS(N)(=O)=O)OC(C)(C)O[C@@H]23)O1
inactive: Potency [1] | Potency [2] | Potency [3] | activity (max response) [4] 9.55% | Potency [5]

O=C(O)[C@H](CC(=O)N1C[C@H]2CCCC[C@H]2C1)Cc1ccccc1
inactive: Potency [1] | Potency [2] | Potency [3] | activity (max response) [4] 1.52% | Potency [5]

Cc1cccc(C)c1NC(=O)CN1CCCCCC1
inactive: Potency [1] | Potency [2] | Potency [3] | activity (max response) [4] 6.22% | Potency [5]

COc1ccc(/C(C)=C/C(=O)O)c(OC)c1
inactive: Potency [1] | Potency [2] | Potency [3] | activity (max response) [4] 9.2% | Potency [5]

CC(C)(C)NCC(O)COc1cccc2c1C[C@H](O)[C@H](O)C2 (stereo not given in full)
inactive: Potency [1] | Potency [2] | Potency [3] | activity (max response) [4] 9.63% | Potency [5]

O=c1[nH]c2ccccc2c(=O)n1CCCl
inactive: Potency [1] | Potency [2] | Potency [3] | activity (max response) [4] 10.7% | Potency [5]

CCOC(=O)CN1CCCC1=O
inactive: Potency [1] | Potency [2] | Potency [3] | activity (max response) [4] 4.08% | Potency [5]

CCS(=O)(=O)c1ccc(OC)c(C(=O)OC)c1
inactive: Potency [1] | Potency [2] | Potency [3] | activity (max response) [4] 10.8% | Potency [5]
